Test results reported in PubChem BioAssay (Tox21).
A number with no mark means an inactive call. Results filed as inconclusive are left out. Where a call stands in place of a potency, no number is given. Activity calls are given as the source filed them. Unless noted, calls follow the shape of the full dose curve.

Columns and labels:
[1] = biological target: Gonadotropin-releasing hormone receptor (Homo sapiens) (UniProt P30968); assay: Human gonadotropin-releasing hormone receptor (GnRHR) small molecule agonists, calcium flux assay in GnRHR-HEK293 cells (AID 1920063); also: nearly all actives have a fitted effect of over 35% in size
Sequence of Gonadotropin-releasing hormone receptor (Homo sapiens) (P30968 whole entry, looked up): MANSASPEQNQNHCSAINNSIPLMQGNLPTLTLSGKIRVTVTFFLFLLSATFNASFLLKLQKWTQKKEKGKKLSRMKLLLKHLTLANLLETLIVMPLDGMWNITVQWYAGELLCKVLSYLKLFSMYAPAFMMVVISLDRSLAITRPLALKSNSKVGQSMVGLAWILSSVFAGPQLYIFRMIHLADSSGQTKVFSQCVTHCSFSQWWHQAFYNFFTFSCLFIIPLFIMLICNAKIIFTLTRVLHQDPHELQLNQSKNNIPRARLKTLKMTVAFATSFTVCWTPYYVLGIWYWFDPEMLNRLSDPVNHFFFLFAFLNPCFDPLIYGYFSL
How it was run: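 Calcium flux, agonist mode, human GnRHR stably integrated in HEK293; dye 1 h at 37 C before compound; Ex/Em=480/540 kinetic read, 3 min; 15 concentrations, triplicate.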

[2] = biological target: KiSS-1 receptor (Homo sapiens) (UniProt Q969F8); assay: Human kisspeptin (KISS1R) small molecule agonists, calcium flux assay in KISS1R-HEK293 cells (AID 1920064; active = well fitted activation curve with a large enough effect in the repeat runs)
Sequence of KiSS-1 receptor (Homo sapiens) (Q969F8 whole entry, looked up): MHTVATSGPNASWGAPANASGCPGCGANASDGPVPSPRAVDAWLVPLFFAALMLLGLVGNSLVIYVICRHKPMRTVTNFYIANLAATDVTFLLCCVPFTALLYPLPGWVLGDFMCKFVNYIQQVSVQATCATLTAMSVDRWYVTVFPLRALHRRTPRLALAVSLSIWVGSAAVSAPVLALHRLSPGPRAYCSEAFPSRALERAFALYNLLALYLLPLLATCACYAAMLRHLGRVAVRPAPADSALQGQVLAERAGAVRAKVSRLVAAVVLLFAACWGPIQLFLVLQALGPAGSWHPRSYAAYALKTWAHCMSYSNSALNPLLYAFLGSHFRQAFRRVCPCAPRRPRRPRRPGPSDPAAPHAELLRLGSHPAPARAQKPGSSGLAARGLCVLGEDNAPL
How it was run: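 Triplicate 15-concentration series were applied to dye-loaded human KISS1R HEK293 cells, and agonist-evoked calcium fluorescence was captured for 3 min.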

[3] = G protein-coupled receptor (GPCR) small molecule agonists, calcium flux assay: HEK293 wild type cell line counter screen (AID 1920065)
How it was run: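 Non-specific calcium responders were flagged by adding DMSO-dissolved compounds to dye-loaded cells and reading 480/540 nm fluorescence each second for 3 min; ATP served as positive control.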

[4] = p53 small molecule agonists, cell-based qHTS assay with human liver microsomes (AID 1963577);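 also: p53 response element beta-lactamase reporter cells with liver microsomes plus NADPH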
How it was run: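 16 h, 37 C exposure of p53RE-bla cells to compounds with human liver microsomes and NADPH (0.5 mg/mL final each); detection via LiveBLAzer mixture, 2 h dark at room temperature.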

[5] = p53 small molecule agonists, cell-based qHTS assay with rat liver microsomes (AID 1963578)
How it was run: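 With rat liver microsomes and NADPH present (0.5 mg/mL final each), p53RE-bla cells are treated with compound for 16 h at 37 C. LiveBLAzer detection mixture is then applied for 2 h at room temperature in the dark.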

[6] = p53 small molecule agonists, cell-based qHTS assay: qHTS cell viability counter screen (AID 1963581); also: nearly all actives have a fitted effect of over 45% in size
How it was run: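 Multiplexed with the reporter read, a CellTiter-Glo step (30 min, room temperature) gauges ATP-based viability of HCT-116 p53RE-bla cells after 16 h compound incubation at 37 C.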

[7] = biological target: 5-hydroxytryptamine receptor 2A (Homo sapiens) (UniProt P28223); assay: 5-hydroxytryptamine receptor 2A (HTR2A) small molecule antagonists, cell-based qHTS assay (AID 1963586); also: nearly all actives have a fitted effect of over 45% in size; also: potency is read from the fitted curve at half-maximal effect
Sequence of 5-hydroxytryptamine receptor 2A (Homo sapiens) (P28223 whole entry, looked up): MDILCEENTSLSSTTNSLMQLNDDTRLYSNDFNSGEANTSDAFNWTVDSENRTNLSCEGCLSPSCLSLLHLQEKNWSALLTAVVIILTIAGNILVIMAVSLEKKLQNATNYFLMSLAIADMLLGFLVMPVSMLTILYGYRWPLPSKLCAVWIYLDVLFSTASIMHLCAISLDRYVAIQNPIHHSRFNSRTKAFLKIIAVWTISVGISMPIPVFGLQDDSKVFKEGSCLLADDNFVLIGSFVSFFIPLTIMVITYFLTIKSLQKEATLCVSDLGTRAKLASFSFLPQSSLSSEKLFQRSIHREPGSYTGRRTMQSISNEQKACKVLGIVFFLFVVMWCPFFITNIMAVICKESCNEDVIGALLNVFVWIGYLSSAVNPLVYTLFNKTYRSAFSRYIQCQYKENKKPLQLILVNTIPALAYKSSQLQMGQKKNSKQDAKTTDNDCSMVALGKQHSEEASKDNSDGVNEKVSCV
How it was run: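 CHO cells stably expressing human HTR2A were plated for 18 h at 37 C, then loaded with calcium dye for 1 h. Compounds were preincubated 5 min at room temperature before DOI (4 nM solution) was added. Kinetic fluorescence was read for 3 min.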

[8] = biological target: 5-hydroxytryptamine receptor 2A (Homo sapiens) (UniProt P28223); assay: 5-hydroxytryptamine receptor 2A (HTR2A) small molecule agonists, cell-based qHTS assay (AID 1963587); also: nearly all actives have a fitted effect of over 30% in size
How it was run: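 Kinetic calcium-flux fluorescence (2 min, 1 sec intervals) after compound addition in agonist mode. HTR2A-CHO cells were cultured 18 h, then dye-loaded 1 h at 37 C.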

[9] = biological target: Muscarinic acetylcholine receptor M1 (Homo sapiens) (UniProt P11229); assay: Cholinergic receptor muscarinic 1 (CHRM1) small molecule antagonists, cell-based qHTS assay (AID 1963588); also: nearly all actives have a fitted effect of over 40% in size
Sequence of Muscarinic acetylcholine receptor M1 (Homo sapiens) (P11229 whole entry, looked up): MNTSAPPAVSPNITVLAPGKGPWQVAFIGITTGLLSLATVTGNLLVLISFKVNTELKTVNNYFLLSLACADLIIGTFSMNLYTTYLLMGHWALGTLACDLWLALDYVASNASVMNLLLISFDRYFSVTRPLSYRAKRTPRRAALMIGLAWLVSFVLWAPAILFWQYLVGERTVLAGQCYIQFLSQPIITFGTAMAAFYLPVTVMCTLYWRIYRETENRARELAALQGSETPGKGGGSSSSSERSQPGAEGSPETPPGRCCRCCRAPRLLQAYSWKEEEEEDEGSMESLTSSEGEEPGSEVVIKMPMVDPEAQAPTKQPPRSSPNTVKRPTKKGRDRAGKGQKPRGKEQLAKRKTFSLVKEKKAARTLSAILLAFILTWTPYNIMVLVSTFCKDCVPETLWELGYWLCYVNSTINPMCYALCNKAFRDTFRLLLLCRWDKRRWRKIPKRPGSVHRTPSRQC
How it was run: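 Compounds were tested at 15 concentrations in three independent runs. Dye-loaded CHRM1-CHO cells were exposed 5 min at room temperature before stimulation by acetylcholine added at 50nM. Intracellular calcium was read kinetically on FDSS for 3 min.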

[10] = cAMP Responsive Elements (CRE) small molecule antagonists, cell-based qHTS assay (AID 1963591; active = well fitted inhibition curve with a large enough effect in the signal ratio in the repeat runs, not every such curve was filed as active; the % refers to the signal ratio)
How it was run: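 Fluorescence intensity from cleaved LiveBLAzer B/G substrate (2 h, room temperature) quantified CRE-bla activity in HEK 293T cells exposed 3 h to compound with 0.25 uM final NKH477.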

[11] = biological target: D(2) dopamine receptor (Homo sapiens) (UniProt P14416); assay: Dopamine D2 receptor (DRD2) small molecule agonists, cell-based qHTS assay (AID 1963594); also: nearly all actives have a fitted effect of over 35% in size
Sequence of D(2) dopamine receptor (Homo sapiens) (P14416 whole entry, looked up): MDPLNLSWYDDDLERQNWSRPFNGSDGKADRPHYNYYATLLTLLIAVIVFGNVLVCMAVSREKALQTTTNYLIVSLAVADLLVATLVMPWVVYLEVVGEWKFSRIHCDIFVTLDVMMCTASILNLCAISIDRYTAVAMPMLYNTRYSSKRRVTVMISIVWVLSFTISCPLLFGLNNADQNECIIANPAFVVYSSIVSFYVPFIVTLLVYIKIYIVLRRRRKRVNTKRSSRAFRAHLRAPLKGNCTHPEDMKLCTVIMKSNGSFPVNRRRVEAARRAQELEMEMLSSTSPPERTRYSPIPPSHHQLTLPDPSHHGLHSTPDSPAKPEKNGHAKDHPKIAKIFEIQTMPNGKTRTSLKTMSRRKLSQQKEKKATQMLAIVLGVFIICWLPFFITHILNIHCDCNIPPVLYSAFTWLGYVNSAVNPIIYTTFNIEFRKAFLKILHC
How it was run: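 cAMP accumulation in DRD2-HEK293 cells measured by HTRF after 1 h detection; compounds added 10 min before NKH477 (200nM […]) forskolin-analogue stimulation, 30 min at room temperature, with Ro20-1724 present at 0.1 mM final.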

[12] = biological target: D(2) dopamine receptor (Homo sapiens) (UniProt P14416); assay: Dopamine D2 receptor (DRD2) small molecule antagonists, cell-based qHTS assay (AID 1963595; active = well fitted inhibition curve with a large enough effect in the signal ratio in the repeat runs, with a control signal flat; the % refers to the signal ratio; also: potency is read from the fitted curve at half-maximal effect)
How it was run: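 HEK293 cells stably expressing DRD2, preincubated with 0.1 mM Ro20-1724 and compounds 10 min, were stimulated with 200 nM NKH477 plus 12 nM quinpirole for 30 min at room temperature; cAMP measured by HTRF (665/620 nm).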

[13] = p53 small molecule agonists, cell-based qHTS assay with human liver microsomes: qHTS cell viability counter screen (AID 1963579); also: nearly all actives have a fitted effect of over 45% in size
How it was run: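 In this multiplexed counter screen, the reporter plates were subsequently treated with CellTiter-Glo so that cell viability, reflected by luminescence, could be recorded for p53RE-bla cells dosed 16 h with compounds under microsomal activation (HLM and NADPH).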

[14] = p53 small molecule agonists, cell-based qHTS assay with rat liver microsomes: qHTS cell viability counter screen (AID 1963580); also: nearly all actives have a fitted effect of over 45% in size
How it was run: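 Rat liver microsome (0.5 mg/mL final) and NADPH (0.5 mg/mL final) co-incubation with compounds for 16 h at 37 C on HCT-116 p53RE-bla cells; cytotoxicity taken from intracellular ATP luminescence.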

[15] = biological target: Muscarinic acetylcholine receptor M1 (Homo sapiens) (UniProt P11229); assay: Cholinergic receptor muscarinic 1 (CHRM1) small molecule agonists, cell-based qHTS assay (AID 1963589); also: nearly all actives have a fitted effect of over 35% in size
How it was run: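 qHTS, 15-point titration, 3 independent runs: compounds pin-transferred onto dye-loaded CHRM1-CHO cells (human M1), calcium fluorescence followed every second to detect agonism.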

[16] = biological target: Beta-2 adrenergic receptor (Homo sapiens) (UniProt P07550); assay: Adrenergic beta2 receptor (ADRB2) small molecule antagonists, cell-based qHTS assay (AID 1963592); also: series mostly up to about 92 µM; nearly all actives have a fitted effect of over 50% in size
Sequence of Beta-2 adrenergic receptor (Homo sapiens) (P07550 whole entry, looked up): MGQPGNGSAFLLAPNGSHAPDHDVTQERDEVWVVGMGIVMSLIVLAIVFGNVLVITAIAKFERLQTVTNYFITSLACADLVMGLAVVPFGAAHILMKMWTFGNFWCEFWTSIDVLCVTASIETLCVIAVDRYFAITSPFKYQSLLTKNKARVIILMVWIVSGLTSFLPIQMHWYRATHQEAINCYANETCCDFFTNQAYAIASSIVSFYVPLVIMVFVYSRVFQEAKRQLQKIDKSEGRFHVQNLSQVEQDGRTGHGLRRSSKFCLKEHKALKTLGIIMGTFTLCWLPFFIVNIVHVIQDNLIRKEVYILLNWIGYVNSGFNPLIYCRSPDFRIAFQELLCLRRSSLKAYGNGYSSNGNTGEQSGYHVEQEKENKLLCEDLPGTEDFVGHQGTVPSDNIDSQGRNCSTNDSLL
How it was run: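 Assay format: CHO-ADRB2 cells, 18-20hr seeding at 37C/5% CO2, then compound plus 1nM isoproterenol agonist mix for 0.5hr RT. Homogeneous time-resolved fluorescence cAMP detection after 1hr, expressed as 665/615 nm ratio.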

[17] = biological target: Beta-2 adrenergic receptor (Homo sapiens) (UniProt P07550); assay: Adrenergic beta2 receptor (ADRB2) small molecule agonists, cell-based qHTS assay (AID 1963593);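 also: CHO cells stably overexpressing human ADRB2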
How it was run: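 CHO cells stably over-expressing ADRB2 were plated overnight at 37C, then dosed with compounds plus a stimulation mix containing 100uM IBMX and 25uM Ro-20-1724 for 0.5hr at room temperature. cAMP was measured by HTRF competition, 1hr.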

[18] = p53 small molecule agonists, cell-based qHTS assay (AID 1963582; active = well fitted activation curve with a large enough effect in the signal ratio in the repeat runs, not every such curve was filed as active; the % refers to the signal ratio)
How it was run: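 Beta-lactamase reporter cells (p53RE-bla) treated with compounds for 16 h at 37 C; FRET substrate, 2 h, room temperature; fluorescence intensity.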

[19] = cAMP Responsive Elements (CRE) small molecule agonists, cell-based qHTS assay (AID 1963590)
How it was run: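 Quantitative HTS for CRE agonists: HEK 293T CRE-bla cells, overnight plating, 3 h compound incubation at 37 C/5% CO2, then 2 h room-temperature LiveBLAzer B/G FRET substrate loading.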

O=S(=O)(c1ccc(OCc2ccccc2)cc1)c1ccccc1O
Potency [1]: inactive | Potency [2]: inactive | Potency [3]: inactive | Potency [4]: inactive | Potency [5]: inactive | Potency [6]: inactive | Potency [7]: 0.594 µM (active) | Potency [8]: inactive | Potency [9]: inactive | Potency [10]: inactive | Potency [11]: inactive | Potency [12]: 61.1 µM (active)

CNS(=O)(=O)c1cc(C(=O)N2CCC(CCN3C4CCC3CC(n3c(C)nc5ccccc53)C4)(c3cccc(F)c3)CC2)c(Cl)cc1F (stereo unspecified)
Potency [1]: inactive | Potency [2]: inactive | Potency [3]: inactive | Potency [5]: inactive | Potency [13]: inactive | Potency [14]: inactive | Potency [6]: inactive | Potency [7]: inactive | Potency [8]: inactive | Potency [15]: inactive | Potency [16]: inactive | Potency [17]: inactive | Potency [11]: inactive | Potency [12]: inactive

C[C@@H](O[C@H]1OCCN(Cc2n[nH]c(=O)[nH]2)[C@H]1c1ccc(F)cc1)c1cc(C(F)(F)F)cc(C(F)(F)F)c1
Potency [1]: inactive | Potency [2]: inactive | Potency [3]: inactive | Potency [4]: inactive | Potency [13]: inactive | Potency [14]: inactive | Potency [18]: inactive | Potency [9]: inactive | Potency [15]: inactive | Potency [16]: inactive | Potency [11]: inactive | Potency [12]: inactive

C[N+]1(C)CCC(OC(=O)C(O)(c2ccccc2)C2CCCC2)C1 (stereo unspecified)
Potency [1]: inactive | Potency [2]: inactive | Potency [3]: inactive | Potency [6]: inactive | Potency [18]: inactive | Potency [8]: inactive | Potency [15]: inactive | Potency [19]: inactive | Potency [16]: inactive | Potency [11]: inactive | Potency [12]: inactive

CC(C)c1nnc2ccc(-c3ocnc3-c3cc(F)ccc3F)cn12
Potency [1]: inactive | Potency [2]: inactive | Potency [3]: inactive | Potency [6]: inactive | Potency [7]: inactive | Potency [8]: inactive | Potency [15]: inactive | Potency [16]: inactive | Potency [11]: inactive | Potency [12]: inactive

CN(C)C(=N)N=C(N)N
Potency [1]: inactive | Potency [2]: inactive | Potency [3]: inactive | Potency [6]: inactive | Potency [18]: inactive | Potency [19]: inactive | Potency [10]: inactive | Potency [16]: inactive | Potency [17]: inactive | Potency [11]: inactive | Potency [12]: inactive

c1ccc(-c2ccccc2-c2ccccc2)cc1
Potency [1]: inactive | Potency [2]: inactive | Potency [4]: inactive | Potency [18]: inactive | Potency [7]: inactive | Potency [8]: inactive | Potency [9]: inactive | Potency [15]: inactive | Potency [10]: inactive | Potency [16]: inactive | Potency [17]: inactive | Potency [11]: inactive | Potency [12]: inactive

CN(C)CCOC(c1ccccc1)c1ccccc1 (tested in a mixture with another compound)
Potency [1]: inactive | Potency [2]: inactive | Potency [3]: inactive | Potency [19]: inactive | Potency [10]: inactive | Potency [11]: inactive | Potency [12]: inactive

COc1cc(Cc2cnc(N)nc2N)cc(OC)c1OC
Potency [1]: inactive | Potency [2]: inactive | Potency [3]: inactive | Potency [18]: inactive | Potency [8]: inactive | Potency [15]: inactive | Potency [19]: inactive | Potency [10]: inactive | Potency [16]: inactive | Potency [17]: inactive | Potency [12]: inactive

NCCCC(O)(P(=O)(O)O)P(=O)(O)O
Potency [1]: inactive | Potency [2]: inactive | Potency [3]: inactive | Potency [6]: inactive | Potency [18]: inactive | Potency [19]: inactive | Potency [10]: inactive | Potency [16]: inactive | Potency [17]: inactive | Potency [11]: inactive | Potency [12]: inactive

N[C@@H](Cc1ccc(O)cc1)C(=O)O
activity change [1]: -0.862% [at 5.22 µM, active compounds read high] | activation [2]: 0.301% [at 6.97 µM] | activation [3]: 1.73% [at 5.23 µM] | activity change, negative = cytotoxicity [6]: 14.2% [at 5.99 µM] | activity, negative = inhibition [7]: 17.7% [at 5.62 µM] | activation [8]: 0.614% [at 7.02 µM] | activity, negative = inhibition [9]: -1.5% [at 5.58 µM] | activation [15]: 0.14% [at 6.97 µM] | activation [19]: -0.513% [at 8.39 µM] | activity change, negative = inhibition [10]: 0.559% [at 8.39 µM] | activation [17]: 15.9% [at 8.39 µM] | activity change, negative = inhibition [12]: 0.318% [at 8.38 µM]

Cc1cnc(C(=O)NCCc2ccc(S(=O)(=O)NC(=O)NC3CCCCC3)cc2)cn1
Potency [1]: inactive | Potency [2]: inactive | Potency [3]: inactive | Potency [6]: inactive | Potency [18]: inactive | Potency [10]: inactive | Potency [16]: inactive | Potency [12]: inactive

CN(C)CCOC(c1ccccc1)c1ccccc1
Potency [1]: inactive | Potency [2]: inactive | Potency [3]: inactive | Potency [6]: inactive | Potency [19]: inactive | Potency [10]: inactive | Potency [16]: inactive | Potency [11]: inactive | Potency [12]: inactive
